# Source: PubChem BioAssay (NCATS)
# Several values for one entry are separate records, joined by “and”; a condition that tells them apart may be missing. Identical values can stand only once. Records with an inconclusive call do not appear. Entries that show only a call come without a potency. Activity calls are given as the source filed them. Unless noted, calls follow the shape of the dose curve; as a rule, active = well fitted curve in the direction sought with a large enough effect; inconclusive = small, poorly fitted or top-dose-only effect, or another doubt; inactive = no such curve, though single readings can be large; an effect the other way counts as inactive or inconclusive.
# Tests used:
# [1] = Primary qHTS for inhibitors of La Crosse Virus (LACV) - induced cell death in SH-SY5Y cells (AID 1508616); also: potency is read from the fitted curve at half-maximal effect
# Method in brief: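 SH-SY5Y cells (6000/well) plated 24 h, then given compounds by pin transfer and LACV at 0.01 MOI for 6 days at 37C. Viability measured by ATPLite luminescence, normalized to infected DMSO and uninfected DMSO.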
# [2] = molecular target: Calcium and integrin-binding protein 1 (Homo sapiens) (UniProt Q99828); assay: Primary qHTS for Identification of Calcium Integrin Binding Protein 1 (CIB1) Competitor (AID 1508620);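 also: GST tagged CIB1 binding a fluorescein labelled alphaIIb integrin peptide tracer; top concentration of the series differs between compounds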
# Method in brief: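 Fluorescence polarization competition: CIB1-GST (1 uM final) preincubated with compound 15 min at room temperature, then FITC-labeled alphaIIb peptide (100 nM final) added for another 15 min. Polarization read at Ex 480/Em 540.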
# [3] = A High-Content qHTS Against Drug Library for the Identification of Small Molecules that Inhibit DYT1 Early Onset Primary Dystonia-Associated Cell Pathology (AID 1645839; calls by dose curve; also: series mostly up to about 46 µM)
# Method in brief: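 Readout: %pathology, the punctate EGFP-TorsinA distribution from imaging, as the primary channel and cell count as the toxicity counterscreen. HEK293 Flp-In cells expressing delE TorsinA were induced with tetracycline and treated with compound for 48 h.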
# [4] = molecular target: Cytochrome P450 2C9 (Homo sapiens) (UniProt P11712); assay: Cytochrome P450 family 2 subfamily C member 9 (CYP2C9) small molecule antagonists: luciferase biochemical (cell-free) qHTS assay (AID 1645842; active = well fitted curve in the direction sought with a large enough effect in the repeat runs; an effect the other way counts as inactive or inconclusive; also: nearly all actives have a fitted effect of over 55% in size; also: potency is read from the fitted curve at half-maximal effect)
# Method in brief: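 Luminescence, after 20 min with luciferin detection reagent, reflected CYP2C9 turnover during a 1 h NADPH-driven reaction at 37C. Enzyme-substrate mix contained 0.4% bovine serum albumin and was preincubated with compound 10 min at room temperature.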
# [5] = Primary qHTS for inhibitors of nuclear receptor binding SET domain protein 2 (NSD2) in an isogenic RCH-ACV NSD2 p.E1099K mutant (9B) (AID 1645876); also: nearly all actives have a fitted effect of over 70% in size; also: potency is read from the fitted curve at half-maximal effect
# [6] = Primary qHTS for small molecule stabilizers of the endoplasmic reticulum resident proteome: Secreted ER Calcium Modulated Protein (SERCaMP) assay (AID 1508630)
# Method in brief: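 GLuc-SERCaMP-expressing SH-SY5Y cells, pretreated 16 h with compound, are challenged with thapsigargin to empty ER calcium stores; after 4 h, coelenterazine is added directly to the medium and luminescence is imaged.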
# [7] = molecular target: Cytochrome P450 2D6 (Homo sapiens) (UniProt P10635); assay: Cytochrome P450 family 2 subfamily D member 6 (CYP2D6) small molecule antagonists: luciferase biochemical (cell-free) qHTS assay (AID 1645840; active = well fitted curve in the direction sought with a large enough effect in the repeat runs; an effect the other way counts as inactive or inconclusive; also: nearly all actives have a fitted effect of over 55% in size; also: potency is read from the fitted curve at half-maximal effect)
# Method in brief: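 P450-Glo luminescent screen: recombinant CYP2D6 enzyme–proluciferin substrate mix preincubated with compound 10 min at room temperature, then NADPH regeneration added for 1 h at room temperature. Detection reagent added for 20 min; luciferin light read as relative luminescence units.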
# [8] = Primary qHTS for inhibitors of nuclear receptor binding SET domain protein 2 (NSD2) in an RCH-ACV wild type WT cells (2C) (AID 1645877); also: nearly all actives have a fitted effect of over 70% in size
# [9] = molecular target: Calcium and integrin-binding protein 1 (Homo sapiens) (UniProt Q99828); assay: Validation qHTS for Identification of Calcium Integrin Binding protein 1 (CIB1) Competitor (AID 1508618)
# Method in brief: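 In this qHTS validation, the LOPAC set (up to 114 uM) was tested for blocking CIB1 binding to a fluorescein-tagged alphaIIb peptide, with FP detection at 480/540 nm.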
# Papain (Carica papaya) = Papain (Carica papaya) (UniProt P00784); assay: Primary qHTS assay for inhibitors of the protease papain (AID 1645873);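 also: papain turnover of Z-FR-AMC read as the AMC fluorescence gain over 10 min; series mostly up to about 50 µM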
# [10] = molecular target: Cytochrome P450 3A4 (Homo sapiens) (UniProt P08684); assay: Cytochrome P450 family 3 subfamily A member 4 (CYP3A4) small molecule antagonists: luciferase qHTS assay (AID 1645841; active = well fitted curve in the direction sought with a large enough effect in the repeat runs; an effect the other way counts as inactive or inconclusive; also: nearly all actives have a fitted effect of over 45% in size)
# Method in brief: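 P450-Glo CYP3A4 enzyme with proluciferin substrate was preincubated with DMSO-dissolved compounds for 10 min at room temperature. NADPH regeneration solution started a 1 h reaction. Detection reagent stopped it, and luminescence was read after 20 min.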
# [11] = Confirmatory qHTS for small molecule stabilizers of the endoplasmic reticulum resident proteome: Secreted ER Calcium Modulated Protein (SERCaMP) assay (AID 1508628); also: potency is read from the fitted curve at half-maximal effect; nearly all actives have a fitted effect of over 40% in size
# Method in brief: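 SH-SY5Y cells stably expressing GLuc-SERCaMP, treated 16 h with compound (primary 1.53, 7.67, 38.3 uM; confirmation 11 concentrations, up to 76.6 uM), then 100 nM thapsigargin for 4 h. Secreted Gaussia luciferase in medium read by coelenterazine luminescence.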
# [12] = molecular target: Rap guanine nucleotide exchange factor 3 (Homo sapiens) (UniProt O95398); assay: Confirmatory qHTS for antagonist of cAMP-regulated guanine nucleotide exchange factor 3 (EPAC1) (AID 1645880); also: nearly all actives have a fitted effect of over 55% in size
# Method in brief: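 Nucleotide exchange uses 100 nM EPAC1, 250 nM RAP1B-BODIPY-GDP and 50 uM GDP, with compounds in a concentration-titration series. After 5 min at room temperature, fluorescence (480 nm ex/540 nm em) is read every 5 min for 30 min. Data are normalized to control ATA and DMSO.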
# [13] = molecular target: Rap guanine nucleotide exchange factor 3 (Homo sapiens) (UniProt O95398); assay: Confirmatory qHTS for agonist of cAMP-regulated guanine nucleotide exchange factor 3 (EPAC1) (AID 1645881);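 also: EPAC1 catalysed release of BODIPY-GDP from Rap1B seen as fluorescence loss; nearly all actives have a fitted effect of over 75% in size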
# [14] = molecular target: Rap guanine nucleotide exchange factor 4 (Homo sapiens) (UniProt Q8WZA2); assay: Confirmatory qHTS for agonist of cAMP-regulated guanine nucleotide exchange factor 4 (EPAC2) (AID 1645884);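 also: nucleotide exchange releases bodipy-GDP from Rap1 and this lowers its fluorescence; nearly all actives have a fitted effect of over 65% in size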
# [15] = Counterscreen qHTS for small molecule stabilizers of the endoplasmic reticulum resident proteome: GLuc-NoTag assay (AID 1508627);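 also: SH-SY5Y cells given compound then 100 nM thapsigargin to empty ER calcium; series mostly up to about 76 µM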
# Method in brief: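 SH-SY5Y cells stably expressing constitutively secreted GLuc (no SERCaMP tag) were pre-incubated 5 h, treated with compound for 19 h, then 100 nM thapsigargin for 4 h at 37C; medium GLuc read by coelenterazine luminescence.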
# Sequence of Calcium and integrin-binding protein 1 (Homo sapiens) (Q99828 whole entry, looked up): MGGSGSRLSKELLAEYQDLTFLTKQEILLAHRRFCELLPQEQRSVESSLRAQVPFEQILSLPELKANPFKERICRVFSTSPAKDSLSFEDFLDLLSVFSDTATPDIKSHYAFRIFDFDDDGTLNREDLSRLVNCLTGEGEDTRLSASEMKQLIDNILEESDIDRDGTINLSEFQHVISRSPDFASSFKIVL
# Sequence of Cytochrome P450 2D6 (Homo sapiens) (P10635 whole entry, looked up): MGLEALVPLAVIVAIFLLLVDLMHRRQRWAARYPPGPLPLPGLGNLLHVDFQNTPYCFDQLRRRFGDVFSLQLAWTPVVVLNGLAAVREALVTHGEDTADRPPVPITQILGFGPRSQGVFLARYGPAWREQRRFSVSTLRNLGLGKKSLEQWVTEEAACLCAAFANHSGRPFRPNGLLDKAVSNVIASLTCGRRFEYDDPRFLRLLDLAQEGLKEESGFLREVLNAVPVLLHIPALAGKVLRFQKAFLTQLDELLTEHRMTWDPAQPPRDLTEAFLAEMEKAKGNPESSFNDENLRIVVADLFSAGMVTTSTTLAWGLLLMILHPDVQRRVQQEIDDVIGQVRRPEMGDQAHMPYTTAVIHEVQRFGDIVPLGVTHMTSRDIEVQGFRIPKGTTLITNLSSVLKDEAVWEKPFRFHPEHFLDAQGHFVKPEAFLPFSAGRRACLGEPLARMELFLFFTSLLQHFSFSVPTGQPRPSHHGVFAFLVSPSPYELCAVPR
# Sequence of Cytochrome P450 2C9 (Homo sapiens) (P11712 whole entry, looked up): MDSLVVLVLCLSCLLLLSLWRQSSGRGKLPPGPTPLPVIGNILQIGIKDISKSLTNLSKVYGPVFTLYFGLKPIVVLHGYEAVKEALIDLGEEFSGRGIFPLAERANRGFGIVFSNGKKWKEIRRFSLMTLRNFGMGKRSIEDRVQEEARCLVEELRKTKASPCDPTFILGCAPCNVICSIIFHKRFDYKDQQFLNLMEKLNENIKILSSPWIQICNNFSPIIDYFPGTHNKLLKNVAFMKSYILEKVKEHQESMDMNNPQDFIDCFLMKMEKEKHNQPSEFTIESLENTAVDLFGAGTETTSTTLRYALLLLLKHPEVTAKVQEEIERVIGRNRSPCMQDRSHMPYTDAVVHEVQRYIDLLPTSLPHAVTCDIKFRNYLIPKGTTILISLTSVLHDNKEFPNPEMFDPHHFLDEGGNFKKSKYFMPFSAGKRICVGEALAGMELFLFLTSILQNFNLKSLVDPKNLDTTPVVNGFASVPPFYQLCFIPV
# Sequence of Papain (Carica papaya) (P00784 whole entry, looked up): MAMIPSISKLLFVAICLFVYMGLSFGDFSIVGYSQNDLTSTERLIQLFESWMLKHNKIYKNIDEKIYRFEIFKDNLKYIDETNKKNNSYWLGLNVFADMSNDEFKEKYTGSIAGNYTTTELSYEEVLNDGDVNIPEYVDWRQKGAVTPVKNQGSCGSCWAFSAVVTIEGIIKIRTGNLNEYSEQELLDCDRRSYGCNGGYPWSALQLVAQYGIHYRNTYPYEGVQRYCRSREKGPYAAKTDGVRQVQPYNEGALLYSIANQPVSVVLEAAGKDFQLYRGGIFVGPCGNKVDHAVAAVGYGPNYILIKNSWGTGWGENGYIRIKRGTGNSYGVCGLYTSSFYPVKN
# Sequence of Rap guanine nucleotide exchange factor 3 (Homo sapiens) (O95398 whole entry, looked up): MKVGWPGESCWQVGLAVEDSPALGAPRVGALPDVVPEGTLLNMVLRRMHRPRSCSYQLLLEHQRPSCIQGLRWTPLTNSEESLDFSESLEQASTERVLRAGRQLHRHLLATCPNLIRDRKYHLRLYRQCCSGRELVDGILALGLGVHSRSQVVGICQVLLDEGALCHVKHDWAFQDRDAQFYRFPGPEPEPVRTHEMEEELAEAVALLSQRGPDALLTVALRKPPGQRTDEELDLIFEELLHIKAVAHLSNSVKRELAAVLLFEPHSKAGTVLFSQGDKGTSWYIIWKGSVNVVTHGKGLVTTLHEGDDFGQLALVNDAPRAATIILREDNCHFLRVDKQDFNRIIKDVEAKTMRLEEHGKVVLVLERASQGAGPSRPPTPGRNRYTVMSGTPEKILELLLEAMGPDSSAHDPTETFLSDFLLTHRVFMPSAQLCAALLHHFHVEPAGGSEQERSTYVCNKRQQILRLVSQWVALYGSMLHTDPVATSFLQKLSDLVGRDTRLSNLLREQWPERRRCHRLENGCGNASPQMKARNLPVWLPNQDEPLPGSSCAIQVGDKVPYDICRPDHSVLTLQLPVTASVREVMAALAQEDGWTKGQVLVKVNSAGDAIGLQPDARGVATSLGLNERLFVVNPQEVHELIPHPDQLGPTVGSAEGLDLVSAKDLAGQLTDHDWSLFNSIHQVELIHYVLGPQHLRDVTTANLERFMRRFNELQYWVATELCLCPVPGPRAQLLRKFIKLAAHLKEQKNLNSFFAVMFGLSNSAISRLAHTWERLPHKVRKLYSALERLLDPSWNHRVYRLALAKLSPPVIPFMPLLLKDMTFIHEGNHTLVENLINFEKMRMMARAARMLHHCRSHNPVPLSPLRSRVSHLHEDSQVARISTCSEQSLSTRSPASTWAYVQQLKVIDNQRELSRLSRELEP
# Sequence of Cytochrome P450 3A4 (Homo sapiens) (P08684 whole entry, looked up): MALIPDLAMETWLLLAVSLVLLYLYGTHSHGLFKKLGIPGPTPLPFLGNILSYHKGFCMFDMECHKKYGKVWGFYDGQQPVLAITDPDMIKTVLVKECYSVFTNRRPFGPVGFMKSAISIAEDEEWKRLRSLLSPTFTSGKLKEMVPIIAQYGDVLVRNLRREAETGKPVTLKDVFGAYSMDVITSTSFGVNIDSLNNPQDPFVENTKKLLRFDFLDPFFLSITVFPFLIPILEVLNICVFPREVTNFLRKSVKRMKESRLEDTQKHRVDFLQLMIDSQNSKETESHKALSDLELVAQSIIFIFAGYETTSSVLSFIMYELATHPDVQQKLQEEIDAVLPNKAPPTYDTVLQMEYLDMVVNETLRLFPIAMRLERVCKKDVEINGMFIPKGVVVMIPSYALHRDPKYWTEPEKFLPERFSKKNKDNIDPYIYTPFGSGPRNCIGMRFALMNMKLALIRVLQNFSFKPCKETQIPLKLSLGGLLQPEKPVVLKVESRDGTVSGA
# Sequence of Rap guanine nucleotide exchange factor 4 (Homo sapiens) (Q8WZA2 whole entry, looked up): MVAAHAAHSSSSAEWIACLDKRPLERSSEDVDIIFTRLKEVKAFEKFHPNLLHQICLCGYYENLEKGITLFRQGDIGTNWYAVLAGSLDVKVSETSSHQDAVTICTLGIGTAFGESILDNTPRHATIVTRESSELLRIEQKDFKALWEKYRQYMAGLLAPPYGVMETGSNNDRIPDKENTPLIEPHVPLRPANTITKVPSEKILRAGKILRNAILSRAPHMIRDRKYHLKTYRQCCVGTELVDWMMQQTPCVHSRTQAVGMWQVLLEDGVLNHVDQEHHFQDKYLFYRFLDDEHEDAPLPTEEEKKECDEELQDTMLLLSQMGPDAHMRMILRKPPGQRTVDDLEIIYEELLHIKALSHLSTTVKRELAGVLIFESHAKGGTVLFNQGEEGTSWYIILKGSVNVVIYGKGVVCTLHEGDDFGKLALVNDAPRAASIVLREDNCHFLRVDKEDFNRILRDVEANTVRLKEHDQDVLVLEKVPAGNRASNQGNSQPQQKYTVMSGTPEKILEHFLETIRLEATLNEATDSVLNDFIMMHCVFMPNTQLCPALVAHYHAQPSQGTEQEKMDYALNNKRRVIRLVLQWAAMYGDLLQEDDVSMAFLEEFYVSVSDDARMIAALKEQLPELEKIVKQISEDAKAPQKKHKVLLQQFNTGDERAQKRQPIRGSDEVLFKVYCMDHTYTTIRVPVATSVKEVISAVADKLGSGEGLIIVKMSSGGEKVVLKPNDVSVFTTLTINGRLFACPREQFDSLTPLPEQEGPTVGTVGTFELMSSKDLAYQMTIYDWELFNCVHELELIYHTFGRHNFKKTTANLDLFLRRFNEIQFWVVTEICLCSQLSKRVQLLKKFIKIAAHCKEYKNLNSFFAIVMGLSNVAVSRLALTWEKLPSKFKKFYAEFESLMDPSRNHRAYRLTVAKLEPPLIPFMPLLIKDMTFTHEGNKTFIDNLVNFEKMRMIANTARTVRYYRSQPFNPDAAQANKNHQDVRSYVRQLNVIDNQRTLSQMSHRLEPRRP
compound,measurement,setting,value
CN(C)CCn1nnnc1SCC1=C(C(=O)O)N2C(=O)[C@@H](NC(=O)Cc3csc(N)n3)[C@H]2SC1,Potency,[1],inactive
same,Potency,[2],inactive
same,Potency,[3],inactive
same,Potency,[4],inactive
same,Potency,[5],inactive
C[N+]1(C)[C@@H]2CC(OC(=O)[C@H](CO)c3ccccc3)C[C@H]1[C@@H]1O[C@@H]12 (stereo partly specified),Potency,[1],inactive
same,Potency,[2],inactive
same,Potency,[6],inactive
same,Potency,[3],inactive
same,Potency,[7],inactive
same,Potency,[5],inactive
same,Potency,[8],inactive
CCCCCCCCCCCCCCCCCC(=O)OC(CC(=O)O)C[N+](C)(C)C (stereo unspecified),Potency,[1],inactive
same,outcome,[9],inactive
same,Potency,Papain (Carica papaya),inactive
CCCCCCCCCCCC(=O)[O][Sn]([CH2]CCC)([CH2]CCC)[O]C(=O)CCCCCCCCCCC,Potency,[1],inactive
same,Potency,[2],inactive
same,Potency,[3],inactive
same,Potency,[7],inactive
same,Potency,[4],inactive
same,Potency,[5],inactive
CCOC(=O)c1ccccc1O,Potency,[1],inactive
same,Potency,[2],inactive
same,Potency,[3],inactive
same,Potency,[7],inactive
same,outcome,[10],inactive
same,Potency,[4],inactive
same,Potency,[5],inactive
same,Potency,[8],inactive
N#C/C(=C\c1ccc(-c2cc(Cl)ccc2Cl)o1)C(=O)Nc1cccc2ncccc12,Potency,[1],inactive
same,outcome,[9],inactive
same,Potency,Papain (Carica papaya),inactive
CCOc1ccc2nc(S(N)(=O)=O)sc2c1,Potency,[1],inactive
same,Potency,[2],inactive
same,Potency,[3],inactive
same,Potency,[7],inactive
c1ccc2sc(SN3CCOCC3)nc2c1,Potency,[1],inactive
same,Potency,[2],inactive
same,Potency,[6],inactive
same,Potency,[3],inactive
same,Potency,[7],inactive
same,Potency,[4],10.7 µM (active) and 15.5 µM (active)
same,Potency,[5],inactive
same,Potency,[8],inactive
CO[C@@]1(NC(=O)Cc2cccs2)C(=O)N2C(C(=O)O)=C(COC(N)=O)CS[C@@H]21,Potency,[1],inactive
same,Potency,[2],inactive
same,Potency,[3],inactive
same,Potency,[7],inactive
same,Potency,[4],inactive
same,Potency,[5],inactive
same,Potency,[8],inactive
O=P(O)(O)C(Cl)(Cl)P(=O)(O)O,Potency,[1],inactive
same,outcome,[9],inactive
same,Potency,[6],inactive
same,Potency,Papain (Carica papaya),inactive
CC(=O)N[C@H](C(=O)O)C(C)(C)SN=O,Potency,[1],inactive
same,outcome,[9],inactive
same,Potency,Papain (Carica papaya),inactive
O=c1[nH]c2ccccc2n1CCCN1CCN(C(c2ccccc2)c2ccccc2)CC1,Potency,[1],inactive
same,Potency,[2],inactive
same,Potency,[7],0.055 µM (active)
same,Potency,[5],23.7 µM (active)
N=C(N)N,Potency,[1],inactive
same,Potency,[2],inactive
same,Potency,[3],inactive
same,Potency,[7],inactive
same,outcome,[10],inactive
same,Potency,[4],inactive
same,Potency,[5],inactive
Cc1c(C(=O)O)c(O)cc2c1C(=O)c1c(O)c([C@@H]3O[C@H](CO)[C@@H](O)[C@H](O)[C@H]3O)c(O)c(O)c1C2=O,Potency,[1],inactive
same,Potency,[2],inactive
same,Potency,[11],44.7 µM (active)
same,Potency,[3],inactive
same,Potency,[7],inactive
Cc1c(Nc2ncccc2C(=O)O)cccc1C(F)(F)F,Potency,[1],inactive
same,Potency,[2],inactive
same,Potency,[7],inactive
same,Potency,[4],inactive
CC(C)NC[C@H](O)COc1cccc2[nH]ccc12,Potency,[1],inactive
same,outcome,[9],inactive
same,Potency,Papain (Carica papaya),inactive
COc1ccc(-c2cc(=S)ss2)cc1,Potency,[1],inactive
same,Potency,[2],inactive
same,Potency,[6],inactive
same,Potency,[3],inactive
same,Potency,[4],11 µM (active)
same,Potency,[5],inactive
same,Potency,[8],inactive
O=C1CN(/N=C/c2ccc([N+](=O)[O-])o2)C(=O)N1,Potency,[1],inactive
same,Potency,[2],inactive
same,Potency,[3],inactive
same,Potency,[4],inactive
c1ccc(CCNc2nc(-c3ccccc3)cs2)cc1,Potency,[1],inactive
same,Potency,[2],inactive
same,Potency,[6],inactive
same,Potency,[3],inactive
same,Potency,[7],5.49 µM (active)
same,Potency,[4],5.49 µM (active)
same,Potency,[12],inactive
same,Potency,[13],inactive
same,Potency,[14],inactive
Cc1c(N)c(=O)n(-c2ccccc2)n1C,Potency,[1],inactive
same,Potency,[2],inactive
same,Potency,[6],inactive
same,Potency,[3],inactive
same,Potency,[7],inactive
same,Potency,[5],inactive
NC(=O)C(c1ccccc1)(c1ccccc1)[C@@H]1CCN(CCc2ccc3c(c2)CCO3)C1,Potency,[1],inactive
same,Potency,[2],inactive
same,Potency,[7],0.617 µM (active)
same,Potency,[4],inactive
CC(=O)c1ccc(OCC(=O)N2CCCCC2)cc1,Potency,[1],inactive
same,Potency,[2],inactive
same,Potency,[3],inactive
same,Potency,[7],inactive
same,Potency,[4],inactive
same,Potency,[5],inactive
Cc1[nH]cnc1CN1CCc2c(c3ccccc3n2C)C1=O,Potency,[1],inactive
same,Potency,[2],inactive
same,Potency,[6],inactive
same,Potency,[3],inactive
same,Potency,[7],7.76 µM (active)
same,Potency,[4],1.55 µM (active)
same,Potency,[5],inactive
same,Potency,[8],inactive
Cc1ccc(S(=O)(=O)/C=C/C#N)cc1,Potency,[1],1.41 µM (active)
same,outcome,[9],inactive
same,Potency,[6],inactive
same,Potency,Papain (Carica papaya),inactive
CN1C2CCC1CC(OC(=O)C(O)c1ccccc1)C2 (stereo unspecified),Potency,[1],inactive
same,outcome,[9],inactive
same,Potency,Papain (Carica papaya),inactive
Cc1cc(O)c2ccccc2c1O,Potency,[1],inactive
same,Potency,[2],inactive
same,Potency,[6],inactive
same,Potency,[7],11 µM (active)
NCCO,Potency,[1],inactive
same,Potency,[2],inactive
same,Potency,[15],inactive
same,Potency,[3],inactive
same,Potency,[7],inactive
same,Potency,[4],inactive
same,Potency,[5],inactive
COc1cc2c(CCNC(C)=O)c[nH]c2cc1Cl,Potency,[1],inactive
same,outcome,[9],inactive
same,Potency,Papain (Carica papaya),inactive
COc1cc2c3cc1Oc1cc(ccc1O)C[C@@H]1c4c(cc(OC)c(O)c4Oc4ccc(cc4)C[C@@H]3N(C)CC2)CC[N+]1(C)C,Potency,[1],inactive
same,Potency,[2],inactive
same,Potency,[6],inactive
same,Potency,[3],inactive
same,Potency,[7],inactive
same,Potency,[4],inactive
same,Potency,[5],inactive
same,Potency,[8],inactive
O=C(O)Cc1ccc(-c2ccccc2)cc1,Potency,[1],inactive
same,Potency,[2],inactive
same,Potency,[6],inactive
same,Potency,[3],inactive
same,Potency,[7],inactive
same,Potency,[4],inactive
same,Potency,[8],inactive
